Measured values from the OligoGym collection.

target: SLC25A25; experiment: pooled miR-30 sensor sort-seq; sequence = guide strand; conditions: shRNA
Note: reference of the scale not given here.

Row | Sequence | sensor-assay potency score (higher = more potent)
1 | TTGAGCGTCTCGTAGACTGCAA | 0.033
2 | TCCACTGTGAACTCATCCGGGA | -0.99
3 | TGCATGAGCACCTTGAGCCTGT | -0.00686
4 | TATCTTGACTCCCAAGTCCCGC | -1.03
5 | AAATTCTTCAAAGTCTAGCTGC | 0.318
6 | TTCCAGTCGATGGTCATCGTGC | -0.398
7 | TTCTCGTAGACCACGTAGCTGA | -0.478
8 | TAAATGACAACTTCTAACGTCC | 0.0926
9 | TTAAATGACAACTTCTAACGTC | 0.538
10 | TAGTCTCTCCACTCGTTCCAGT | -0.705

target: SLC25A30; experiment: as above; conditions: shRNA

Row | Sequence | sensor-assay potency score (higher = more potent)
11 | TAGAGTTTCATCTTCTGGGCGT | 0.316
12 | TGTCTGTAACAAGCAATCCAGG | -1.42
13 | TTATAGAGAGCAAAAAACCCTT | -0.63
14 | TAAATGTTCATGAAGTTGCCTA | -0.274
15 | TAAGTGCCTATCTTGATGGTGC | 0.212
16 | TATCGGTAGAGTTTCATCTTCT | 0.16
17 | TTATCGGTAGAGTTTCATCTTC | -0.374
18 | TGTAGCCAGAACATCTGCCATC | -1.32
19 | TATCATTCCTCCTTGAATGGTG | -0.0231
20 | TTCAATGAATAGTCGCTTCAAG | -0.455
21 | TTGCTTTGCGCTTGCATCCGAA | -1.2

target: SLC25A38; experiment: as above; conditions: shRNA

Row | Sequence | sensor-assay potency score (higher = more potent)
22 | TATGAGTTTTGATAACATCCGC | -0.0581
23 | TTGAAAATAAGTGTCACTGCTT | 0.827
24 | TATATTTTTGGTCTGGTTGTAA | 0.16
25 | ATGAGTTTTGATAACATCCGCA | 0.0272
26 | TAGGACTTCATCTTACTGCAGA | -0.516
27 | TTTGATAACATCCGCAGGTTGA | -0.428
28 | TATGAATTGATGACTCCTCTTT | 0.416
29 | TAACATAAGCGTTTCCACCGTG | 0.26
30 | TGAGTTTTGATAACATCCGCAG | -0.615
31 | AAGAGTACAGCCAACATCCCAA | -0.0219
32 | ATAGGTGACATACAGACCCCTG | -0.876
33 | TTGATGACTCCTCTTTTGGAGA | -1.04

target: SLC25A3; experiment: as above; conditions: shRNA

Row | Sequence | sensor-assay potency score (higher = more potent)
34 | TTTAAATCCAAGTCTCTTGAGG | -0.533
35 | TTCACAACTGTACTCTTCCACG | -0.783
36 | TATGGTATCTGTCTCATCCAGA | 0.075
37 | TACAAATGTTACAACCAGCTGC | 0.505
38 | TTGAGGACCAGAGAAGCACTGC | 0.0253
39 | TTAAGTGTAACTGAGAATCCGT | 0.392
40 | TTGTACAGTGCTTCAACAGTAC | 0.043
